Measured values taken from PMC4336329 (PLoS ONE, 2015).
The campaign covered roughly 310,000 compounds. About 14,000 (4.5%) showed an effect of 50% or more. Effects have a minus sign here. This is one part of a sample in which strong results are shown more often than they occur.

target: human ether-à-go-go-related gene (hERG) potassium channel (human, UniProt Q12809); test: primary screen, population patch clamp on CHO cells stably expressing hERG; higher = less effect of the substance
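Note: peak tail current of the secondary pulse compared with the same well before compound.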

Chain of human ether-à-go-go-related gene (hERG) potassium channel (Q12809 whole entry, looked up): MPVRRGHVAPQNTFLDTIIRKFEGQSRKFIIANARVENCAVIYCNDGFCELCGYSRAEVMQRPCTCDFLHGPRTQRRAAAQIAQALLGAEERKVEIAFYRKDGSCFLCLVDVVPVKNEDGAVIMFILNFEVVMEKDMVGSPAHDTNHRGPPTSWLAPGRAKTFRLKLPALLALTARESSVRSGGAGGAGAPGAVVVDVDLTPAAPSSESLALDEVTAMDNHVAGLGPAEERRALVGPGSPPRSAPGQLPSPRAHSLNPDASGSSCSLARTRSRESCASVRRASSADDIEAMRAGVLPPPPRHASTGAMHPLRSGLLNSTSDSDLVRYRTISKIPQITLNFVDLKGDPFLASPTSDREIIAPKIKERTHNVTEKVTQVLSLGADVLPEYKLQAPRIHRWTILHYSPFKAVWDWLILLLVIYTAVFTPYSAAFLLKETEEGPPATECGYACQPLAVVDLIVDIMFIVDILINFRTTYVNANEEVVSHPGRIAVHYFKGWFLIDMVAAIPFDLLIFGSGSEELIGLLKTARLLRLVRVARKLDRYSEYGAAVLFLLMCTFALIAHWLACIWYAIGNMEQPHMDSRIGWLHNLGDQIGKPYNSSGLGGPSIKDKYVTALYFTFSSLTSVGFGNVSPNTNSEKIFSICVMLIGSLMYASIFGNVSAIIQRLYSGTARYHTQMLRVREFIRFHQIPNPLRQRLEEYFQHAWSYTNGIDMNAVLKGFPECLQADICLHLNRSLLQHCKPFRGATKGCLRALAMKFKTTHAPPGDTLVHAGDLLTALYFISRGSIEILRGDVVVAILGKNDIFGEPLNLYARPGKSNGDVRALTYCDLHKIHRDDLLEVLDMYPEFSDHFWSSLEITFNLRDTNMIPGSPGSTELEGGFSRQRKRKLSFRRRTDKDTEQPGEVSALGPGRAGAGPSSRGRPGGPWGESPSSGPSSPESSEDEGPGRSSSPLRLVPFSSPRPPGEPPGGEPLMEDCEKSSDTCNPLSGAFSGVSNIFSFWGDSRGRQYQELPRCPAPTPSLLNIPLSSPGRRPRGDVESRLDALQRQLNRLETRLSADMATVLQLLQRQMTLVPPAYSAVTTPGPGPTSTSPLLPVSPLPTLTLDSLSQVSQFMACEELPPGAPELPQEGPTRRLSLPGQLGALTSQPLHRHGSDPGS

Compound	hERG current change (%, negative = inhibition) at 10uM [%]
CCOC(=O)N1CCN(C(=O)C2CCN(S(=O)(=O)c3c(C)cc(C)cc3C)CC2)CC1	-22.9
CC(C)(CN1CCNCC1)NS(=O)(=O)c1ccc(Cl)cc1	-60.3
COc1ccc(S(=O)(=O)NCC2CCCO2)cc1NC(=O)c1ccccc1 (stereo not shown)	-15.4
CCOC(=O)C1CCCN(C(=O)c2cn(CC(C)C)c(=O)c3cc(OC)c(OC)cc23)C1 (stereo not shown)	5.47
Cn1c(=O)c2c(nc(NCCCO)n2C/C=C/c2ccccc2)n(C)c1=O	-21
CCOC(=O)C1CCCN(C(=O)CN(c2ccc(OC)cc2)S(=O)(=O)c2c(C)noc2C)C1 (stereo not shown)	-4.08
N=c1c(C(=O)NCC2CCCO2)cc2c(=O)n3ccccc3nc2n1Cc1ccc(Cl)cc1 (stereo not shown)	-77.2
O=C(O)C1CC(=O)N(c2ccc(F)c(F)c2)C1 (stereo not shown)	13
COc1ccc(CC(=O)N(C)Cc2cccc(OC)c2OC)cc1S(=O)(=O)N1CCOCC1	-5.58
CCN(CC1CCCN(CCc2cccc(F)c2)C1)C(=O)c1cc(C)oc1C (stereo not shown)	-66.8
Cc1ccc(S(=O)(=O)/C(C#N)=C/c2c(N3CCN(C)CC3)nc3ccccn3c2=O)cc1	-59.1
COc1ccc(NCc2nnc(SCCN3CCCCC3)n2-c2ccc(C)cc2)cc1	-66.7
CCOC(=O)C1(Cc2ccccc2)CCN(Cc2nccn2CC)CC1	-20
CC1(c2nnc(-c3ccccc3)o2)CC(c2ccc([N+](=O)[O-])cc2)=NO1 (stereo not shown)	4.53
CCOc1ccc(CNS(=O)(=O)c2c(C)nc3scc(C)n3c2=O)cc1OC	8.99
COc1ccc(C(=O)C2CCCN(Cc3ccc(Sc4nncn4C)o3)C2)cc1F (stereo not shown)	-15.4
CSc1nc2ccccc2c(=O)n1Cc1ccc(F)cc1	15.4
C=CCNC(=O)Nc1cc(Cl)ccc1OC	7.65
COc1cccc(OC)c1OCC(O)CN1CCN(c2ccc(F)cc2)CC1.Cl (stereo not shown)	-74.9
CC(C)(C)c1ccc(C(=O)NCCC(=O)Nc2cc(Cl)ccc2N2CCOCC2)cc1	-2.31
CC1(C)CC(=O)C2=C(C1)NC(=O)NC2c1ccc(Cl)cc1 (stereo not shown)	17.3
Cc1cc2cc(CNC(=O)c3cccc([N+](=O)[O-])c3)ccc2[nH]1	-25.3

Compound	hERG current change (%, negative = inhibition) at 10uM [%]
CCOC(=O)C1CCCN(CC(O)COc2ccccc2C(C)=O)C1.Cl (stereo not shown)	-46.2
COc1ccccc1N1CCN(C(=O)CCc2nnc3ccc(N4CCCC4)nn23)CC1	-34.1
CNC(=O)c1cc2cc(Br)ccc2s1	10.1
COc1ccc(C(=O)N2CCN(Cc3cn[nH]c3-c3ccc(OC)cc3F)CC2)cc1	-38.3
CC1(OC(=O)CCc2ccccc2)C(=O)C=C2C=C(c3ccc(C#N)cc3)N(C3CC3)C=C2C1=O (stereo not shown)	-51.7
COCCn1c(C)cc(C(=O)COC(=O)c2cncc(Br)c2)c1C	-31.3
Cc1cc(C(C)(C)C)oc1C(=O)O	27.6
O=C(c1ccc(CN2CCc3ccccc3C2)cc1)N1CCCCC1	-9.72
O=c1cnc2ccccc2n1Cc1ccc(Br)cc1	0.175
CC(C)CC(=O)O/N=C1\C(=O)N(Cc2ccc(Cl)cc2)c2ccc([N+](=O)[O-])cc21	-36.1
Cc1nc(Cl)c2oc3ccccc3c2n1	9.28
NC(=O)c1ccc[n+](CC(=O)c2ccc(NC(=O)c3ccccc3)cc2)c1.[Br-]	27.1
Cc1c(/C=N/NC(=O)c2cc(Br)ccc2O)c(=O)n(C)c(=O)n1C	3.23
COc1ccc(-c2cc(C(=O)NCC3CCCO3)c3cc(C)ccc3n2)cc1 (stereo not shown)	-3.03
CCCCn1c(SCc2nc3ccccc3s2)nc2ccccc2c1=O	-54.7
O=C(c1ccccc1F)N1CCN(c2ccc([N+](=O)[O-])c(NCc3cccnc3)c2)CC1	-45.5
Brc1nnc2n1-c1ccccc1Sc1ccccc1-2	-71.8
CS(=O)(=O)N(CC(=O)NCCSCc1ccccc1Cl)c1ccccc1F	-35.4
CCOC(=O)C1(CCCc2ccccc2)CCN(C(=O)c2cnc(C)cn2)CC1	-39.8
Cc1ccccc1CNC(=O)c1cc2ccccc2o1	3.09
CCCCn1nc(NC(=O)CC)c2cc3cc(OC)ccc3nc21	-11.2
